Holding throughout (set-up): scale not given: direction of the effect not stated beside the values
Assay [1] concerns the target Protein translocase subunit SecA (Escherichia coli (strain K12)) (UniProt P10408). Nature of the assay: Assay to Identify E. coli SecA ATPase Inhibitors. It is filed as functional. As to conditions: 30 µM.
Assay [2] deals with T1, Ubiquitin-activating enzyme e1, putative (Leishmania donovani (strain BPK282A1)) (UniProt E9BSI1).
T1 sequence (whole entry): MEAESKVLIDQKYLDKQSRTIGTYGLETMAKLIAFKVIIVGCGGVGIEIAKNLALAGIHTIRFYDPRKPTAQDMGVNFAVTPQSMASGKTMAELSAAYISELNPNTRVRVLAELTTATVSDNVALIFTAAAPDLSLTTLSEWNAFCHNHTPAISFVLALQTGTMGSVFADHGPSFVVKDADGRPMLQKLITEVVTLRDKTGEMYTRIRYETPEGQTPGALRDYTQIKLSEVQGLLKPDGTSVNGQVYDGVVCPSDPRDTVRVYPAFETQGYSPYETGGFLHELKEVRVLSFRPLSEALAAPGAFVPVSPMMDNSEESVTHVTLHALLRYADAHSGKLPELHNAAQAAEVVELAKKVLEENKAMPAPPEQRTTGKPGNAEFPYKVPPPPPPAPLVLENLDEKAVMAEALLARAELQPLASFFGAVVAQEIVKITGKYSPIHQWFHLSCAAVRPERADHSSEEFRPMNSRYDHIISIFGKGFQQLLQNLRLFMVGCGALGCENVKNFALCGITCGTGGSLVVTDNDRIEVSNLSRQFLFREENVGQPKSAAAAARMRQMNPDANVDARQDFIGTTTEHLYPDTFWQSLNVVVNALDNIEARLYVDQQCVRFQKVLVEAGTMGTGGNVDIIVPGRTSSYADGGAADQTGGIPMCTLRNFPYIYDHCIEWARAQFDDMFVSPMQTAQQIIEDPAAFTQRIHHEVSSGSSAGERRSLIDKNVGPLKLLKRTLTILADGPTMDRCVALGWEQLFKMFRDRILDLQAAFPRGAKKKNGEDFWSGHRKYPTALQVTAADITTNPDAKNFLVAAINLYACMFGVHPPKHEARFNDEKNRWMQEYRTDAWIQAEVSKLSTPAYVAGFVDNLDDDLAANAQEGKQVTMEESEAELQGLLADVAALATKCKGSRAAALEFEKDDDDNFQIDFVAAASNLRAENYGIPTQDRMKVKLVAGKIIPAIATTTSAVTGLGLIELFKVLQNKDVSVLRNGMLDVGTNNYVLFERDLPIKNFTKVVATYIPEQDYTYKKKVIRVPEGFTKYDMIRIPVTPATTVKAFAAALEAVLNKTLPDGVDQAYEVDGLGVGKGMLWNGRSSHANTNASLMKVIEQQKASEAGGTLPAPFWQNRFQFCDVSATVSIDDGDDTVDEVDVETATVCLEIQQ
Put plainly: Leishmania donovani Ubiquitin Activating Enzyme (LdE1). It is filed as functional. As to conditions: 30 µM.

Assay [3] concerns the target AMP-activated protein kinase, AMPK (Homo sapiens) (UniProt P54646+O43741+P54619+Q9UGJ0+Q9Y478+Q13131+Q9UGI9). Nature of the assay: AMP-dependent Kinase enzyme assay. An in vitro enzyme assay that detects ADP turnover that is directly proportional to AMPK activity. This uses naive AMPK that is activated during the assay with MK-8722. It is filed as functional. The conditions noted are these: 30 µM.

The target of assay [4] is Sialic acid-binding Ig-like lectin 9 (Homo sapiens) (UniProt Q9Y336). Nature of the assay: Hs-Siglec9 ALPHAscreen SOP 20170721. The conditions noted are these: 10 µM. On the technique in general: Alpha assays give light when donor and acceptor beads are brought close together.
Assay [5] has as its system Trypanosoma cruzi. Put plainly: Trypanosoma cruzi phosphomannomutase and mannose-1-phosphate guanylyltransferase assay. It is filed as functional. The conditions noted are these: 10 µM.
The target in assay [6] is T2, Arginase-2, mitochondrial (Homo sapiens) (UniProt P78540).
T2 sequence (whole entry): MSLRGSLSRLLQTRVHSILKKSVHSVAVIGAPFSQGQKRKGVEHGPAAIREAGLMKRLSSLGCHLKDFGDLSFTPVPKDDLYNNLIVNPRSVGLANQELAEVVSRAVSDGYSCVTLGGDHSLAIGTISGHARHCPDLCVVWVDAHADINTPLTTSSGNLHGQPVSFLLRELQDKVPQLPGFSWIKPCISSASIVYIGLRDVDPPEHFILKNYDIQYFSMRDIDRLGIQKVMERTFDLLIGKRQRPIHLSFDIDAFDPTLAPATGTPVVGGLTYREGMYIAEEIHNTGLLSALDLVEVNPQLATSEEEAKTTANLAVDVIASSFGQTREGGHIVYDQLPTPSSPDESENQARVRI
Put plainly: in vitro enzyme assay to detect the production of urea directly proportional to the activity of Arginase II. Further: in the data most compounds retested in dose-response had high values. It is filed as functional. As to conditions: 33.3 µM.

The target of assay [7] is T3, Proteasome subunit beta (Trypanosoma cruzi) (UniProt O96673).
T3 sequence (whole entry): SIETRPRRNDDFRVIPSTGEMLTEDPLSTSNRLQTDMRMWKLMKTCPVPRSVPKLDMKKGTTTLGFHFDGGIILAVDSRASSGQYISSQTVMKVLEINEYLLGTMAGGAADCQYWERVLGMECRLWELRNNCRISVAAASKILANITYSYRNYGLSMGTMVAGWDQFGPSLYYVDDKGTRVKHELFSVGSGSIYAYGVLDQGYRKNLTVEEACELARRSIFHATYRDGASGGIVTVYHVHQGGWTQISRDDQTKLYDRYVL
Put plainly: Trypanosoma cruzi proteasome chymotrypsin-like activity (TcProtChymo) assay. Further: in the data most compounds retested in dose-response had high values. As to conditions: 9.37 µM. It is filed as functional.

The species named for assay [8] is Homo sapiens. Nature of the assay: To identify inhibition of the IFN signalling (Jak-Stat) pathway via expression of an eGFP reporter gene under the control of an IFN-stimulated response element (ISRE) containing MxA promoter. It is filed as functional. The conditions noted are these: 30 µM.
The target in assay [9] is T4, Tyrosyl-tRNA synthetase, putative (Trypanosoma cruzi (strain CL Brener)) (UniProt Q4DSP6).
T4 sequence (whole entry): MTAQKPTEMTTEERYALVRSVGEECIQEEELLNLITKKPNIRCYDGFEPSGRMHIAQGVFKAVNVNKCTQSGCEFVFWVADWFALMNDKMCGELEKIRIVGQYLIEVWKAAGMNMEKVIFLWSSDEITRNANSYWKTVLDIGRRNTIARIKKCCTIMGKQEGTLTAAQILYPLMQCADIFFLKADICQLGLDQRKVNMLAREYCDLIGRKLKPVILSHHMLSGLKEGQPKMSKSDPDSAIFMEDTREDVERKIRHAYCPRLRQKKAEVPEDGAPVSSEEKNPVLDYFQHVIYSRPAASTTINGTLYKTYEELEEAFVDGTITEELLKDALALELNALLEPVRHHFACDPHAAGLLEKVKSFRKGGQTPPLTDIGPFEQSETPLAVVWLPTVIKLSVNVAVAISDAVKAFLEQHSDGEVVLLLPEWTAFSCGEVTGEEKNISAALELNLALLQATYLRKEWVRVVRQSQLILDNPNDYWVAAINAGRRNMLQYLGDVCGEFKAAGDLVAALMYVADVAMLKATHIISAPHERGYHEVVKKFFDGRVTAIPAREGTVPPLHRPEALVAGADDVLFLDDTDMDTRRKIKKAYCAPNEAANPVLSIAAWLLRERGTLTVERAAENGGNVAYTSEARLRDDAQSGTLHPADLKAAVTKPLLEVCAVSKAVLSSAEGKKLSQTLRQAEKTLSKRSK
Nature of the assay: Trypanosoma cruzi tyrosyl tRNA synthetase (TcYRS) _High Tyrosine SOP. Further: in the data most compounds retested in dose-response had high values. It is filed as functional. The conditions noted are these: 30 µM.

The target of assay [10] is T4, Tyrosyl-tRNA synthetase, putative (Trypanosoma cruzi (strain CL Brener)). Nature of the assay: Trypanosoma cruzi tyrosyl tRNA synthetase (TcYRS) SOP. It is filed as functional. The conditions noted are these: 30 µM.
The target of assay [11] is Chromo domain-containing protein 1 (Saccharomyces cerevisiae (strain ATCC 204508 / S288c) (Baker's yeast)) (UniProt P32657). Put plainly: ScCHD-1 Enzyme Inhibition Assay. Further: in the data most compounds retested in dose-response had high values. It is filed as functional. As to conditions: 30 µM.

For some assays here: Measured potencies and affinities stand elsewhere.

Protein translocase subunit SecA (Escherichia coli (strain K12)), sequence (P10408 whole entry): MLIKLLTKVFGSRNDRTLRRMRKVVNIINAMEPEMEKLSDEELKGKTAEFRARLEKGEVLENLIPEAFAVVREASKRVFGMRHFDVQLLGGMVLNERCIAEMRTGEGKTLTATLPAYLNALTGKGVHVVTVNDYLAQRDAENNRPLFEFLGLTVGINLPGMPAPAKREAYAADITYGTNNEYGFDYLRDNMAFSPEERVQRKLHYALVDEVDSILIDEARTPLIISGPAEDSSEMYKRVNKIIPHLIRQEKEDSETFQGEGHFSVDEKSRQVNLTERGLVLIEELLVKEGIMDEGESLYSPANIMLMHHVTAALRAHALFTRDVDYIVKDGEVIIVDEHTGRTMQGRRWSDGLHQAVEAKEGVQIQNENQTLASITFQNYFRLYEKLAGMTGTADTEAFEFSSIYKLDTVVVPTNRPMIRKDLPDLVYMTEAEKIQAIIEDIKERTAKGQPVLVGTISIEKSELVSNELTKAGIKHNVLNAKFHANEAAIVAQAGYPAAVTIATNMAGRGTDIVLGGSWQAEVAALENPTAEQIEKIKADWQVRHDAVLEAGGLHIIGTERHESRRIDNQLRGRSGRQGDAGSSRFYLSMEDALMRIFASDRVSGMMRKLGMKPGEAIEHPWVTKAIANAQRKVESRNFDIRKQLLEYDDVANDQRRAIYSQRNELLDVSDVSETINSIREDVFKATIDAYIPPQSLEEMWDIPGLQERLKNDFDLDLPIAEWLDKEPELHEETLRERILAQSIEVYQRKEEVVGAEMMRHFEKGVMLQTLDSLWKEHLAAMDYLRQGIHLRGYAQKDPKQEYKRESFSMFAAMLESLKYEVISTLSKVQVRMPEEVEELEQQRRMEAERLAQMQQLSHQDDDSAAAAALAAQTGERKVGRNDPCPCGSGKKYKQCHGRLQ
Chromo domain-containing protein 1 (Saccharomyces cerevisiae (strain ATCC 204508 / S288c) (Baker's yeast)), sequence (P32657 whole entry, the tested form may be a part): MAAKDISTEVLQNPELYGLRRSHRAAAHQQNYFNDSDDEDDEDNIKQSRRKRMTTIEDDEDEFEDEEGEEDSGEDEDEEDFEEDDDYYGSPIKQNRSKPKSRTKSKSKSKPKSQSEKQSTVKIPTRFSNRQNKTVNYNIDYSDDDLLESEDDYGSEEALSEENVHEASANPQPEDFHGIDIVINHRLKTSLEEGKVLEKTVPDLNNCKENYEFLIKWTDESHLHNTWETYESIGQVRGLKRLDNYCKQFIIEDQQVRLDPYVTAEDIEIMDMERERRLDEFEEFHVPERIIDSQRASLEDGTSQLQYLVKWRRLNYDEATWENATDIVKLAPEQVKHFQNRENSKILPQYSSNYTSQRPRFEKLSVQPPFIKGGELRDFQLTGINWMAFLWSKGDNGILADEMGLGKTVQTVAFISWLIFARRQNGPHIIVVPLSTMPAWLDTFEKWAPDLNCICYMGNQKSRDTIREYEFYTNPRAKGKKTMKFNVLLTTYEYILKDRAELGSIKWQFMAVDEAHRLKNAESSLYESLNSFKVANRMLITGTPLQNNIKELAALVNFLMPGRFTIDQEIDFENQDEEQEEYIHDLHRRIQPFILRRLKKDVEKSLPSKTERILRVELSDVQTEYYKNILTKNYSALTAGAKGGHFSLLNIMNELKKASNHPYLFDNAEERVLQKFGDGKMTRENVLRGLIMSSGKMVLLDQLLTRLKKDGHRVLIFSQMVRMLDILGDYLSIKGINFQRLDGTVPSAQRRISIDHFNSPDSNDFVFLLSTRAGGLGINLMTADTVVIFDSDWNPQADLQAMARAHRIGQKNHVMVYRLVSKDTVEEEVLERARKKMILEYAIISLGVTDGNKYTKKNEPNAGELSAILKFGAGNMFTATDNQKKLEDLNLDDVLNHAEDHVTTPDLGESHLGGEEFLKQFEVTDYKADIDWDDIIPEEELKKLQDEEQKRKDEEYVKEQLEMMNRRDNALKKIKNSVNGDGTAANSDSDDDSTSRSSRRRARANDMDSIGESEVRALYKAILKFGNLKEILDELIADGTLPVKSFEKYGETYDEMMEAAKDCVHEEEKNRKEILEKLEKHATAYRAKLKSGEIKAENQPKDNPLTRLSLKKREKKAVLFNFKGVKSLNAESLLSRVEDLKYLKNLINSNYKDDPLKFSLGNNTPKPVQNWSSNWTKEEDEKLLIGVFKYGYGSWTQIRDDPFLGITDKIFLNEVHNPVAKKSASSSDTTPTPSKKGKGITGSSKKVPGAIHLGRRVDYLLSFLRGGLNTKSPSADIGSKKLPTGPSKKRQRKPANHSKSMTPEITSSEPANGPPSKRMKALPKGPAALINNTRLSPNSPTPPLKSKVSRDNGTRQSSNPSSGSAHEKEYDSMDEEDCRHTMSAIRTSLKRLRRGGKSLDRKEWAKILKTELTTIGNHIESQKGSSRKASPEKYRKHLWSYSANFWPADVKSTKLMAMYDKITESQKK
Sialic acid-binding Ig-like lectin 9 (Homo sapiens), sequence (Q9Y336 whole entry): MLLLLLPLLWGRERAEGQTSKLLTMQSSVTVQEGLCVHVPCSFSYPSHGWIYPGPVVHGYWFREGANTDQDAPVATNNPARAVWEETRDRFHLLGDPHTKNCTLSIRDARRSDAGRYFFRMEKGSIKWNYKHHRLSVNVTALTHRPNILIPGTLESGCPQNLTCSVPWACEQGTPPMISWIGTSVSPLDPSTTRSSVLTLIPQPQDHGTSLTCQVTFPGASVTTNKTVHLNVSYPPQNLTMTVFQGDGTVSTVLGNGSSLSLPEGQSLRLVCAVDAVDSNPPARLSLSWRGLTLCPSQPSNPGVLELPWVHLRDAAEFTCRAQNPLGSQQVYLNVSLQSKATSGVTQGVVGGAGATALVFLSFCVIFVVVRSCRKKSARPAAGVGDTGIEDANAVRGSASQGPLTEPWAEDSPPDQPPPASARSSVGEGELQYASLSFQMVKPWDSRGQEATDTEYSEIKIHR

For the compound `Cc1csc([C@@H]2C[C@@H]3CCN(C(=O)c4ccnnc4)C[C@H]3O2)n1`, the Percent Effect was 0.296% in [1]; 2.6% in assay [2]; 5.97% in assay [3]; 6.2% in [4]; -0.296% in [5]; -0.645% in assay [6]. Further, the Percent Effect in assay [7] is -0.174%; in assay [8] it was 12.4%; in assay [9] it was 6.35%; in [10], 8.97%; in assay [11] it was -1.14%.
On to `CCOCCCn1c(NC(=O)c2cnn(C)c2)nc2ccccc21`, for which the Percent Effect in assay [1] was -5.81%; in assay [2], 5.2%; in assay [3] it was 2.7%; in assay [4], 15%; in assay [5] it was -1.69%; in assay [6], -1.07%. The Percent Effect was 2.37% in [7]; 11.1% in assay [8]; 6.8% in assay [9]; 14.6% in [10]; -2.58% in assay [11].
`CCC(C)(C)NC(=O)Cn1nc(C)nc1-c1cccc(C)c1`: the Percent Effect in [1] is -4.79%; in assay [2], 20.8%; in assay [3], 3.98%; in [4], -4.39%; in assay [5], -3%; in [6] it was 1.07%. In addition, the Percent Effect in assay [7] is 7.26%; in assay [8], 14.5%; in [9] it was 9.71%; in assay [10], 21.9%; in assay [11] it was -6.87%.
For `CC(C)NC(=O)N1CCc2nc(C(=O)NCc3ccccc3)sc2CC1`, the Percent Effect was -0.812% in assay [1]; 10.8% in [2]; 5.95% in assay [3]; -6.63% in [4]; -3.42% in assay [5]; 5.41% in [6]. In addition, the Percent Effect in assay [7] is 18.1%; in [8] it was 13.3%; in assay [9], 8.65%; in [10], 17.9%; in assay [11] it was -3.29%.
Take `Cn1cc(CNc2ncnc3c2CCN(Cc2ccsc2)CC3)cn1`: the Percent Effect is -6.16% in assay [1]; 13.3% in [2]; -5.59% in assay [3]; 29.3% in assay [4]; 4.97% in assay [5]; 7.29% in assay [6]. In addition, the Percent Effect was 17.1% in assay [7]; -4.35% in assay [8]; 4.92% in assay [9]; 16.1% in assay [10]; -0.968% in assay [11].
For the compound `Cc1csc(N2CCN(CC(=O)Nc3nncs3)CC2C)n1` (stereo not given), the Percent Effect in [1] was -3.67%; in assay [2], 0%; in assay [3], -9.26%; in [4], 8.6%; in [5] it was -0.836%; in assay [6], -3.88%. The Percent Effect in [7] is 5.92%; in assay [8] it was 9.1%; in assay [9], 3.96%; in assay [10] it was -1.22%; in assay [11], 10.3%.
In the case of `COCC(=O)N1CCO[C@H]2[C@H](OC)CC[C@@H]21`, the Percent Effect in assay [1] is -6.12%; in assay [2], 5.41%; in [3] it was 1.82%; in assay [4], -0.654%; in assay [5] it was -4.79%; in assay [6], 4.78%. Further, the Percent Effect in assay [7] came to 21.8%; in [8], 9.88%; in assay [9], 1.08%; in [10], 5.13%; in assay [11], 1.01%.
For `Cc1nnc2n1CCN(Cc1ncc(-c3ccc(Cl)cc3)o1)C2`, the Percent Effect in assay [1] is -5%; in [2], -18.4%; in [3], 8.78%; in assay [4], 14.6%; in assay [5] it was 3.38%; in assay [6], 2.3%. For the same compound, the Percent Effect in assay [7] was -0.167%; in [8], 7.71%; in assay [9] it was 5.39%; in [10] it was 7.32%; in [11], -5.79%.
Regarding `O=C1[C@H]2CC[C@H](CN(S(=O)(=O)c3ccccc3)C2)N1Cc1cscn1`, the Percent Effect was -9.05% in [1]; 5.48% in assay [2]; 3.4% in assay [3]; -0.832% in assay [4]; -1.59% in [5]; -2.4% in assay [6]. Further, the Percent Effect in assay [7] is -4.02%; in assay [8], 27.2%; in [9] it was -1.04%; in [10], -1.24%; in assay [11] it was 2.37%.
For the compound `O=C(NCCO)Nc1cccc(Cl)c1SC(F)F`, the Percent Effect in [1] was -7.96%; in [2], -1.39%; in [3], 0.408%; in [4] it was 20.6%; in [5] it was -3.01%; in assay [6], 0.883%. For the same compound, the Percent Effect in [7] was 13.9%; in assay [8] it was 28.9%; in [9], -5.26%; in [10] it was -15.4%; in assay [11], -1.91%.

Source of the values: ChEMBL document CHEMBL3988442, “University of Dundee, Small-Polar-MMV Screening Library” (2021).
